{
  "source": "PubChem BioAssay AID1347426",
  "about": "(Functional Genomics Laboratory (NCATS/FGL), 2020)",
  "note": "Hit rate of the full screen: of about 31,000 sequences, about 1,400 (4.5%) were called active.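 The calls were made as follows: active = median seed-adjusted z-score above 1 or below -1; inactive = the rest.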 Many of the other results were omitted from the sample, so actives are more common in it than they were.",
  "data": [
    {"test": "Novel Modifiers of Survival Motor Neuron (SMN) Protein: Gene Identification via Genome-wide siRNA Screen;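 also: luminescence tracks full-length SMN protein made from the SMN2 reporter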", "conditions": "HEK293T SMN2-luciferase reporter, siRNA knockdown, 72 h; actives lie on both sides", "procedure,_shortened": "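siRNA screen, 10418 genes ×3 siRNAs; 1 pmol/well, lipid reverse transfection into HEK293T SMN2-luc reporter line. 72 h, 37 °C, 5% CO2; ONE-Glo readout. Data: neg-ctrl normalized, log10, MAD; hit = MAD >1.0 or < -1.0.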", "values": [
      {"sequence": "CUCUUGUACCAGUUCCUGATT against SLC25A35", "median seed-adjusted z-score": "-0.762 (inactive)"},
      {"sequence": "CCAUCUCCUACAUCGCCGATT against APBA2", "median seed-adjusted z-score": "1.66 (active)"},
      {"sequence": "GGGUUAGUGGAGACCUUUATT against ATPAF1", "median seed-adjusted z-score": "0.393 (inactive)"},
      {"sequence": "CUAGGAGUCAAAGAAAAUATT against RNPS1", "median seed-adjusted z-score": "0 (inactive)"},
      {"sequence": "GGGUACAACUCUUUGAAGATT against MNAT1", "median seed-adjusted z-score": "-0.335 (inactive)"},
      {"sequence": "AUAACUACCUGAUCAAGAATT against YWHAG", "median seed-adjusted z-score": "1.98 (active)"},
      {"sequence": "GCAUUUGCAAUGAAGGCUATT against DNER", "median seed-adjusted z-score": "-0.316 (inactive)"},
      {"sequence": "GAGAGACCCUCGUCCUUUATT against CYP20A1", "median seed-adjusted z-score": "-0.796 (inactive)"},
      {"sequence": "CCACUGUUGGAAUUAAAGATT against AOAH", "median seed-adjusted z-score": "-0.123 (inactive)"},
      {"sequence": "GCUCCCAUCAUGUACGUUUTT against GPR155", "median seed-adjusted z-score": "0.0681 (inactive)"},
      {"sequence": "CACCAGGACCAGUUAAAAATT against MVD", "median seed-adjusted z-score": "-0.561 (inactive)"},
      {"sequence": "GGUCAUUAUUGGUGAGCAATT against HARS2", "median seed-adjusted z-score": "0 (inactive)"},
      {"sequence": "CCAUGACACGGUCCUCCAATT against ICAM2", "median seed-adjusted z-score": "0.269 (inactive)"},
      {"sequence": "GCUGGUACCCUGGAGGAAATT against GNRH2", "median seed-adjusted z-score": "1.13 (active)"},
      {"sequence": "GGAGUUGAAGGCCUACAAATT against APOE", "median seed-adjusted z-score": "0.0321 (inactive)"},
      {"sequence": "GAUCAAUUACGAAAUCUCATT against MED30", "median seed-adjusted z-score": "-2.06 (active)"},
      {"sequence": "GGAAGAUCGAAAGUGCGAATT against GZMB", "median seed-adjusted z-score": "-0.0378 (inactive)"},
      {"sequence": "GAGCUGACGUGUACUCAUATT against USP5", "median seed-adjusted z-score": "0.596 (inactive)"},
      {"sequence": "GCAUAUGGUUCUGAAGAUATT against GTF2E1", "median seed-adjusted z-score": "1.76 (active)"},
      {"sequence": "CCGCCCAAGUAGUAAAGAATT against ADCY3", "median seed-adjusted z-score": "-0.294 (inactive)"},
      {"sequence": "GAACGGCUCUUAAGAUCAATT against CACNA1D", "median seed-adjusted z-score": "-0.0856 (inactive)"},
      {"sequence": "GAGAAAUGCUUGGAGUCCATT against FKBPL", "median seed-adjusted z-score": "-1.11 (active)"},
      {"sequence": "CCAGCUUGCUUGUGUAUAATT against PPP1R14A", "median seed-adjusted z-score": "0.0124 (inactive)"},
      {"sequence": "GGACGAGAAAAACUGCUCATT against CORIN", "median seed-adjusted z-score": "-0.0274 (inactive)"},
      {"sequence": "GGACUUGGAUUCGAGGAUATT against COL15A1", "median seed-adjusted z-score": "0.161 (inactive)"},
      {"sequence": "GGAAUUUCGGCACUCAGAATT against CHIT1", "median seed-adjusted z-score": "-0.578 (inactive)"},
      {"sequence": "CAAUGAUCAUGGACCGUUUTT against CPEB3", "median seed-adjusted z-score": "0.086 (inactive)"},
      {"sequence": "GCAAGUCGUGAAACUAUAATT against YEATS4", "median seed-adjusted z-score": "0.905 (inactive)"},
      {"sequence": "GAUGAUAUCCUACUAGGCATT against CD302", "median seed-adjusted z-score": "0.0818 (inactive)"},
      {"sequence": "GACGUAACAUCAACAGAUATT against SV2B", "median seed-adjusted z-score": "-0.43 (inactive)"}
    ]}
  ]
}
